The record followed here is ChEMBL document CHEMBL1857833, “Screening and optimization of specific chemical series against human African Trypanosomiasis (HAT)”.

The structures appear in SMILES notation. Screen size: about 4,400 compounds; about 390 (8.9%) showed an effect of 50% or more. Only a selection was taken, and strong results are over-represented in it overall.

This assay deals with Trypanosoma brucei. In words: DNDI: Inhibition of Human African Trypanosomiasis, SBRI 427, in vitro at 2 ug.mL-1. It counts as functional.
What is called % inhibition is the relative decrease from the control value, in per cent. For the compound `COc1ccc(OC)c(CCNCc2coc(-c3ccc(C(C)(C)C)cc3)n2)c1`, the “% inhibition” value was 74%.

In the case of `Cc1cc(C)cc(Oc2ccc(/C(=N/O)N3CC3C)cn2)c1` (stereo not given), the “% inhibition” value is recorded as 3%.

Regarding `COc1ccc(-c2nc(CNCCc3cc(OC)ccc3OC)co2)cc1`, the “% inhibition” value came to 7%.

For `CC1CN1/C(=N\O)c1ccc(Oc2ccc3oc4ccccc4c3c2)nc1` (stereo not given), the “% inhibition” value is 68%.

For `COc1ccc(OC)c(CCNCc2coc(-c3ccc(C)cc3)n2)c1`, the “% inhibition” value came out at 7%.

In the case of `COc1ccc(Oc2nc(C)ccc2/C(=N/O)N2CC2C)cc1` (stereo not given), the “% inhibition” value turned out to be 14%.

As to `Cc1ccc(/C(=N/O)N2CC2C)c(Oc2cccc(C(C)C)c2)n1` (stereo not given), the “% inhibition” value was -6%.

On to `COc1ccc(OC)c(CCNCc2coc(-c3ccccc3C)n2)c1`, for which the “% inhibition” value came out at 11%.

Take `CC1CN1/C(=N\O)c1ccc(Oc2ccc3ccccc3c2)nc1` (stereo not given): the “% inhibition” value is on record as 8%.

As for `Cc1ccc(/C(=N/O)N2CC2C)c(Oc2cccc3ccccc23)n1` (stereo not given), the “% inhibition” value was 12%.
